Data on 36 compounds can be found in PubChem BioAssay (EPA / NIEHS).

Molecules are shown by their SMILES. More than one record can exist for a structure, and the calls need not agree. Calls of active or inactive are those of the source. The calls were made as follows: active = hit-call score of the fitted dose curve at least 0.9, where 1 is the maximum; inactive = score below 0.9.

Read-out in this test: Tissue Factor, F3 (gene 2152)
The test can be described thus: BSK_LPS_TissueFactor: BioMAP Diversity Plus: LPS Assay for Tissue Factor Biomarker Activity (AID 2283084). The note with it: primary human HUVEC with PBMC; actives raise or lower the signal. The procedure:
BSK_LPS is a cell-based, multiplexed-readout assay that uses umbilical vein endothelium and peripheral blood mononuclear cells, a human vascular primary cell co-culture, with measurements taken at 24 hours after chemical dosing in a 96-well plate.BSK_LPS_TissueFactor is an assay component measured in the BSK_LPS assay. It measures CD142 Tissue Factor antibody related to regulation of gene expression using ELISA technology.Data from the assay component BSK_LPS_TissueFactor was analyzed into 1 assay endpoint. This assay endpoint, BSK_LPS_TissueFactor, was analyzed with bidirectional fitting relative to DMSO as the negative control and baseline of activity. Using a type of binding reporter, gain or loss-of-signal activity can be used to understand changes in the signaling as they relate to the gene F3. Furthermore, this assay endpoint can be referred to as a primary readout, because this assay has produced multiple assay endpoints where this one serves a signaling function. To generalize the intended target to other relatable targets, this assay endpoint is annotated to the cytokine intended target family, where the subfamily is coagulation factor.
The levels of cell surface (or secreted, indicated by the prefix "s") biomarker endpoints were measured by ELISA. Overt cytotoxicity to cells in confluent adherent cultures (all systems other than the BT system) was assessed by measuring total protein levels using sulforhodamine B (SRB) staining in parallel cultures at the time of biomarker measurements, indicated as SRB endpoints. For proliferation assays for adherent cell types, individual cell types are cultured at sub-confluence and relative cell numbers quantified by SRB staining at time points optimized for each system (48 h: 3C and CASM3C systems; 72 h: BT and HDF3CGF systems; 96 h: SAg system). SRB was performed by staining cells with 0.1% SRB after fixation with 10% TCA and reading wells at 560 nm.Viability and proliferation of PBMC (T cells) was quantified by Alamar Blue reduction for the SAg and BT systems. For PBMC viability (referred to as PBMC Cytotoxicity within the assay endpoint names), cells were plated (75,000/well in a 96-well plate) and then chemical samples added for 1 h before addition of activators, SEB and TSST-1 (20 ng/mL final concentration each). Cells were incubated for 90 h. Then, Alamar Blue (20 uL/well) (Invitrogen, Cat DAL1100) was added for 6 h, and the plates were read with a fluorescence microplate reader at 546/580 nm (excitation/emission). For PBMC proliferation, cells were plated and activated as above but incubated for only 16 h prior to addition of Alamar Blue. Plates were read after 6 h.
One may read the AC50 as the concentration giving half of the maximal activity seen. Turning to `CCCCCCCCCCCCCCCCCC[N+](C)(C)Cc1ccccc1`, the AC50 was 2.69 µM (active). As for `COCN(COC)c1nc(N(COC)COC)nc(N(COC)COC)n1`, the result was inactive. Regarding `O=C(NO)c1ccccc1`, the result was inactive. As to `CCC(C)c1ccccc1O` (stereo not given), the outcome was inactive. Consider `O=P(O)(O)CCC(F)(F)C(F)(F)C(F)(F)C(F)(F)C(F)(F)C(F)(F)F`, for which the result was inactive and the half-maximal activity concentration (AC50) was 5.95 µM (active).

As for `Cc1[nH]nc2c1N=C(c1ccccc1Cl)c1cc([N+](=O)[O-])ccc1N2`, the AC50 was 4.61 µM (active). As to `CCCCCCCCCCCC`, the AC50 was 16.7 µM (active) and the result was inactive. As for `CCOC(=O)CN[C@@H](C(=O)N1CC[C@H]1C(=O)NCc1ccc(/C(N)=N/O)cc1)C1CCCCC1`, the result was inactive.

`CN(CCO)S(=O)(=O)C(F)(F)C(F)(F)C(F)(F)C(F)(F)C(F)(F)C(F)(F)C(F)(F)C(F)(F)F`: the result was inactive. Regarding `O=C(c1ccccc1)c1ccccc1`, the outcome was inactive.

Turning to `CCCCC=O`, the outcome was inactive. Turning to `CCCCCc1ccc(O)cc1`, the concentration at half-maximal activity (AC50) was 29 µM (active).

For the compound `OCC(F)(F)C(F)(F)C(F)(F)C(F)(F)C(F)(F)C(F)(F)C(F)(F)C(F)(F)C(F)(F)C(F)(F)C(F)(F)F`, the outcome was inactive. On to `COc1cc(OC)nc(NC(=O)NS(=O)(=O)Nc2ccccc2C(=O)N(C)C)n1`, for which the outcome was inactive. As to `CC(=O)Nc1ccc(O)cc1`, the result was inactive. The same measure, in the same setting: for `Clc1ccc(Nc2nnc(Cc3ccncc3)c3ccccc23)cc1` the value was “inactive”; for `Oc1cc2ccccc2cc1O`, “inactive”. As for `CCCCCCCCCCCCOS(=O)(=O)O`, the outcome was inactive. Turning to `O=S(=O)(O)C(F)(F)C(F)(F)C(F)(F)C(F)(F)C(F)(F)C(F)(F)C(F)(F)C(F)(F)C(F)(F)C(F)(F)F`, the concentration at half-maximal activity (AC50) was 13.3 µM (active) and the outcome was inactive. As to `C=CC(=C)CC/C=C(\C)CCC=C(C)C`, the result was inactive. Take `Oc1ccc(Cc2ccccc2O)cc1`: the outcome was inactive. For `Cc1ccc(C(=O)c2ccccc2)cc1`, the outcome was inactive. As for `COc1cccc(O)c1`, the result was inactive.

As to `O=C(CCCN1CCC(O)(c2ccc(Cl)cc2)CC1)c1ccc(F)cc1`, the concentration at half-maximal activity (AC50) is 20 µM (active). For the compound `CC1=NN(c2ccccc2)C(=O)C1`, the result was inactive. `N=C(N)c1ccc(OCCCCCOc2ccc(C(=N)N)cc2)cc1`: the result was inactive. `OCC(CO)(CBr)CBr`: the result was inactive.

For `C=CC(=O)OCCC(F)(F)C(F)(F)C(F)(F)C(F)(F)C(F)(F)C(F)(F)C(F)(F)C(F)(F)F`, the outcome was inactive.

On to `O=C1NS(=O)(=O)c2ccccc21`, for which the outcome was inactive. In the case of `CCCCC(CC)C(=O)OCCOCCOCCOCCOC(=O)C(CC)CCCC` (stereo not given), the result was inactive.

For the compound `O=C(CC(=O)C(F)(F)C(F)(F)C(F)(F)F)c1cccs1`, the AC50 was 10.4 µM (active) and the outcome was inactive. Turning to `COC1=CC(=O)C[C@@H](C)[C@]12Oc1c(Cl)c(OC)cc(OC)c1C2=O`, the outcome was inactive.

As for `O=C1c2ccc(O)c(O)c2C(=O)c2c(O)ccc(O)c21`, the result was inactive. Turning to `O=C(NCc1ncc(C(F)(F)F)cc1Cl)c1c(Cl)cccc1Cl`, the outcome was inactive.

Consider `CCCCCCCCCCCCCCC`, for which the outcome was inactive.

Regarding `CN(C)c1ccc(C(=C2C=CC(=[N+](C)C)C=C2)c2ccccc2)cc1`, the AC50 was 0.025 µM (active).
